PubChem BioAssay (Tox21)
Records with an inconclusive call do not appear. A call without a number means that no potency is given here. Active and inactive are the calls of the source. Calls follow the shape of the dose curve; as a rule, active = well fitted cell-killing curve with a large enough effect in the repeat runs; inconclusive = weak or mixed curves, or effect the other way; inactive = flat fitted curve, though single readings scatter.

Test: qHTS RealTime-Glo MT Cell Viability Assay in HEK293 cells - 32 hour (AID 1224868); also: nearly all actives have a fitted effect of over 50% in size; as to activity change, negative = cytotoxic: top concentration of the series differs between compounds
Details: RealTime-Glo luminescence; series mostly up to 76.8 µM
Excerpt: National Center for Advancing Translational Sciences [NCATS]
NIH Chemical Genomics Center [NCGC]
U.S. Environmental Protection Agency [EPA]
National Institutes of Environmental Health Sciences [NIEHS]
National Toxicology Program [NTP]
U.S. Food and Drug Administration [FDA]
Measure of cell viability is critical in the cell-base assay. Analysis of cell viability is necessary for the characterization of cell responses to cytotoxic drugs and environmental stress. A RealTime-Glo MT Cell Viability Assay to monitor cell viability in real time of continues cell culture during 40 hours of compound treatment was used to screen Tox21 10K library compounds in Hek293 cells. The RealTime-Glo MT Cell Viability Assay is a nonlytic, homogeneous, bioluminescent method to measure cell viability in real time using a simple, plate-based method. The assay involves adding NanoLuc luciferase and a cell-permeant prosubstrate to cells in culture. Viable cells reduce the proprietary prosubstrate to generate a substrate for NanoLuc luciferase. This substrate diffuses from cells into the surrounding culture medium, where it is rapidly used by the NanoLuc Enzyme to produce a luminescent signal. The signal correlates with the number of viable cells, making the assay well suited for cytotoxicity studies.
Tox21 Assay Protocol Summary:
The mixture of Hek293 cell suspension and reagents were dispensed at 600cells/6 ul/well in 1536-well tissue culture treated black solid bottom plates using a Multidrop dispenser. After the assay plates were incubated at a 37 C/5% CO2 incubator for 5 hours, 23 nL of compounds dissolved in DMSO, positive and negative controls was transferred to the assay plate by a pintool work station. The plates were incubated at 37 C for 40 hours. The luminescence intensity were measured at 0h, 8h, 16h, 24h, 32h and 40h time points using ViewLux plate reader during compound treatment.
Potency is read from the fitted curve at half-maximal effect.

Structure (SMILES)	Potency	activity change, negative = cytotoxic
O=CCCc1ccccc1	inactive	–
Cc1nnc(SCC2=C(C(=O)O)N3C(=O)[C@@H](NC(=O)Cn4cnnn4)[C@H]3SC2)s1	inactive	–
OCc1ccccc1O	inactive	–
CN(C)CC[C@@H](c1ccc(Cl)cc1)c1ccccn1	inactive	–
CCOC(=O)NCCC[Si](OCC)(OCC)OCC	inactive	–
O=C(Cl)c1cccc([N+](=O)[O-])c1	inactive	–
C[C@]12C(=O)OC(=O)[C@H]1[C@H]1C=C[C@@H]2C1	inactive	–
Cc1ncc(CO)c(CN)c1O	inactive	–
CCOC(=O)[C@H](CCc1ccccc1)N[C@@H](C)C(=O)N1Cc2cc(OC)c(OC)cc2C[C@H]1C(=O)O	inactive	–
CS(=O)(=O)c1ccc([C@@H](O)[C@@H](CF)NC(=O)C(Cl)Cl)cc1	inactive	–
CN(C)Cc1ccccc1	inactive	–
NC(Cc1ccc(F)cc1)C(=O)O (stereo not given)	–	-0.0847% [at 6.97 µM] (inactive)
CN1CCC[C@@H]1Cc1c[nH]c2ccc(CCS(=O)(=O)c3ccccc3)cc12	inactive	–
COc1ccc(Nc2ccc(OC)cc2)cc1	25 µM (active)	–
Nc1ccc2ccccc2c1S(=O)(=O)O	inactive	–
Cc1cc(S(=O)(=O)O)c(N)cc1Cl	inactive	–
CC(C)NCC(O)COc1ccc(CCOCC2CC2)cc1 (stereo not given)	inactive	–
CC(=O)N(CC(O)CN(C(C)=O)c1c(I)c(C(=O)NCC(O)CO)c(I)c(C(=O)NCC(O)CO)c1I)c1c(I)c(C(=O)NCC(O)CO)c(I)c(C(=O)NCC(O)CO)c1I (stereo not given)	inactive	–
CCCCCCCCCC/C=C/C#N	inactive	–
C=CC1CO1 (stereo not given)	inactive	–

Structure (SMILES)	Potency	activity change, negative = cytotoxic
CC(=O)N[C@@H](CC(C)C)C(=O)O	inactive	–
FC(F)(F)C(F)(F)C(F)(F)C(F)(F)C(F)(F)C(F)(F)C(F)(F)C(F)(F)Br	inactive	–
C[C@]12CCC(=O)C=C1CC[C@@H]1[C@@H]2CC[C@@]2(C)[C@H]1CC[C@]2(O)C(=O)CO	inactive	–
CCOc1ccc(OCC)c(Cl)c1	inactive	–
N#Cc1ccc(C(c2ccc(C#N)cc2)n2cncn2)cc1	inactive	–
COc1ccc2nc(NC(=O)Nc3ccccc3)sc2c1	5.35 µM (active)	–
CC(C)NC[C@@H](O)COc1cccc2ccccc12	inactive	–
CO[C@@]1(NC(=O)CSCC#N)C(=O)N2C(C(=O)O)=C(CSc3nnnn3C)CS[C@@H]21	inactive	–
CC1=CC(=O)CC(C)(C)C1=O	inactive	–
CN(CC1(C)CCCO1)S(=O)(=O)c1ccc(Cl)c(S(N)(=O)=O)c1 (stereo not given)	inactive	–
C/C(=N\O)[C@@H](C)NCC(C)(C)CN[C@H](C)/C(C)=N/O	inactive	–
CCOc1ccc(NC(N)=O)cc1	inactive	–
COc1cc(C)ccc1C(C)C	inactive	–
CC(C)C(=O)OC/C=C/c1ccccc1	inactive	–
O=c1[nH]cnc2c1ncn2[C@@H]1O[C@H](CO)[C@@H](O)[C@H]1O	inactive	–
COC(=O)N[C@H](C(=O)N[C@@H](Cc1ccccc1)[C@@H](O)CN(Cc1ccc(-c2ccccn2)cc1)NC(=O)[C@@H](NC(=O)OC)C(C)(C)C)C(C)(C)C	inactive	–
COC(=O)c1ccc2cc(C(=O)OC)ccc2c1	–	-1.06% [at 15.8 µM] (inactive)
O=C(O)c1ccccc1Nc1cc(Cl)ccc1C(=O)O	–	3.41% [at 15.8 µM] (inactive)
CC1=C(O)C(=O)OC1C (stereo not given)	inactive	–
FC(F)(F)c1ccccc1	inactive	–
